Data taken from PubChem BioAssay (NCI).
This is part of a sample that, as a whole, favours compounds with a hit. Of some 83,000 tested, about 20% had one in any assay.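 Each cell line was grown in a 96-well plate and treated with one concentration of compound for 48 hours. Values below 10 were considered active.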 Calls of active or inactive are those of the source.

Experiments:
Assay in all cases: NCI-60 one-dose screen, 48 h (100 = growth as untreated, 0 = no growth, -100 = all killed)
HCT-15 colon = conditions: 10 µM unless noted
HT29 colon = conditions: 10 µM unless noted
SNB-75 CNS = conditions: 10 µM unless noted
SNB-19 CNS = conditions: 10 µM unless noted
U251 CNS = conditions: 10 µM unless noted
PC-3 prostate = conditions: 10 µM unless noted
SK-MEL-5 melanoma = conditions: 10 µM unless noted
UACC-62 melanoma = conditions: 10 µM unless noted
LOX IMVI melanoma = conditions: 10 µM
SK-MEL-2 melanoma = conditions: 10 µM unless noted
EKVX NSCLC = conditions: 10 µM unless noted
SN12C renal = conditions: 10 µM unless noted
UO-31 renal = conditions: 10 µM unless noted
TK-10 renal = conditions: 10 µM unless noted
ACHN renal = conditions: 10 µM unless noted
CAKI-1 renal = conditions: 10 µM unless noted
A498 renal = conditions: 10 µM unless noted
CCRF-CEM leukemia = conditions: 10 µM unless noted
MOLT-4 leukemia = conditions: 10 µM unless noted
SK-MEL-28 melanoma = conditions: 10 µM unless noted

Measured: growth

Cn1cc(-c2cc(N)n3nc(-c4cn(C)c5ccccc45)cc3n2)c2cc(Cl)ccc21
active: HCT-15 colon -78.3% | HT29 colon -67.2% | SNB-75 CNS -44% | SNB-19 CNS -0.728% | U251 CNS -74.5% | PC-3 prostate -38.1% | SK-MEL-5 melanoma -67% | UACC-62 melanoma -56.2% | LOX IMVI melanoma -86.5% | SK-MEL-2 melanoma -87.4% | EKVX NSCLC -31% | SN12C renal -53.9% | UO-31 renal -88.5% | TK-10 renal -42.9% | ACHN renal -28.2% | CAKI-1 renal -82.5% | A498 renal -24.8% | CCRF-CEM leukemia -5.76% | MOLT-4 leukemia -6.02%

CC(=O)Nc1cccc(Nc2nc(NCc3ccccc3)c3ccccc3n2)c1
active: HCT-15 colon -87.1% | HT29 colon -86.5% | SNB-75 CNS -93.8% | SNB-19 CNS -98.3% | U251 CNS -76.4% | PC-3 prostate -73.2% | SK-MEL-5 melanoma -98.2% | UACC-62 melanoma -97.8% | SK-MEL-28 melanoma -95.9% | SK-MEL-2 melanoma -89.2% | EKVX NSCLC -97.6% | SN12C renal -90.2% | UO-31 renal -98.5% | TK-10 renal -96.7% | ACHN renal -100% | CAKI-1 renal -94.8% | A498 renal -99.3% | CCRF-CEM leukemia -13.8% | MOLT-4 leukemia -61%

C=C1CC[C@@H]2[C@]3(C)COC(c4cn[nH]c4-c4ccc(OC)cc4)O[C@@H]3CC[C@@]2(C)[C@@H]1C/C=C1/C(=O)OCC1O (stereo not given in full)
active: HCT-15 colon -35.3% | HT29 colon -26.3% | SNB-75 CNS -16.5% | U251 CNS -76% | SK-MEL-5 melanoma -94.3% | UACC-62 melanoma -75.2% | SK-MEL-28 melanoma -52.2% | SK-MEL-2 melanoma -42.2% | EKVX NSCLC -59.8% | SN12C renal -14.3% | UO-31 renal -44.2% | TK-10 renal 5.62% | ACHN renal 3.82% | CAKI-1 renal -23.4% | CCRF-CEM leukemia 0.599%
inactive: SNB-19 CNS 18.5% | PC-3 prostate 39.3% | A498 renal 50.2%

CN(C)CCn1c2ccccc2c2nc3ccc([N+](=O)[O-])cc3nc21
inactive: SNB-75 CNS 47.6% | PC-3 prostate 19.9% | EKVX NSCLC 17.3% | CCRF-CEM leukemia 17.6%
active: HCT-15 colon 4.65% | HT29 colon -15.6% | SNB-19 CNS 4.08% | U251 CNS -8.94% | SK-MEL-5 melanoma -81% | UACC-62 melanoma -25.5% | SK-MEL-28 melanoma 8.67% | SK-MEL-2 melanoma -10.6% | SN12C renal -9.41% | UO-31 renal -47.6% | TK-10 renal -1.22% | ACHN renal -40.8% | CAKI-1 renal -23.8% | A498 renal -41.7% | MOLT-4 leukemia 8.56%

C=C1CCC2C3(C)COC(c4ccc(F)cc4)OC3CCC2(C)C1C/C=C1/C(=O)OCC1O (stereo not given)
active: HCT-15 colon -42.3% | HT29 colon -4.77% | SNB-75 CNS -21.6% | SNB-19 CNS -55.8% | U251 CNS -94.4% | PC-3 prostate -43.6% | SK-MEL-5 melanoma -90.3% | UACC-62 melanoma -8.34% | SK-MEL-28 melanoma -70.3% | SK-MEL-2 melanoma -63.2% | EKVX NSCLC 5.53% | SN12C renal -11.3% | UO-31 renal -90.6% | TK-10 renal -35.8% | ACHN renal -97.6% | CAKI-1 renal -5.17%
inactive: A498 renal 89.6% | CCRF-CEM leukemia 11.4%

C(=C\c1cc(/C=C/c2ccccc2)c2ccccc2n1)/c1ccccc1
inactive: HCT-15 colon 29.2% | HT29 colon 86% | SNB-75 CNS 115% | SNB-19 CNS 97.7% | U251 CNS 62.3% | PC-3 prostate 78.2% | SK-MEL-5 melanoma 81.7% | UACC-62 melanoma 93.4% | SK-MEL-28 melanoma 114% | SK-MEL-2 melanoma 122% | EKVX NSCLC 100% | SN12C renal 76.8% | UO-31 renal 88.5% | TK-10 renal 106% | ACHN renal 107% | CAKI-1 renal 94.2% | A498 renal 132% | CCRF-CEM leukemia 60.8%

C#CCOc1cc(N(CC)CC)ccc1C(C(=O)NC(C)(C)C)N(C(=O)C1CCc2cc(F)ccc2O1)c1ccc(F)cc1 (stereo not given)
active: SK-MEL-2 melanoma -24.7% | MOLT-4 leukemia 9.55%
inactive: HCT-15 colon 44.6% | HT29 colon 61% | SNB-75 CNS 60.5% | SNB-19 CNS 41.6% | U251 CNS 37.9% | PC-3 prostate 17.6% | SK-MEL-5 melanoma 33.9% | UACC-62 melanoma 35.5% | LOX IMVI melanoma 42.3% | SK-MEL-28 melanoma 66.7% | EKVX NSCLC 37.8% | SN12C renal 48.9% | UO-31 renal 30.4% | TK-10 renal 68.7% | ACHN renal 33.5% | CAKI-1 renal 30.7% | A498 renal 78.5% | CCRF-CEM leukemia 40.4%

COc1cc(/C=C/C(=O)c2ccccc2)ccc1Oc1nc(Nc2ccc(F)cc2)nc(N(C)C)n1
active: HCT-15 colon -0.132% | SNB-19 CNS 3.33% | U251 CNS 5.24% | SK-MEL-2 melanoma -38% | SN12C renal -5.73% | ACHN renal -4.12% | CCRF-CEM leukemia 9.17% | MOLT-4 leukemia 7.1%
inactive: HT29 colon 14.5% | SNB-75 CNS 39.9% | PC-3 prostate 30.2% | SK-MEL-5 melanoma 18.9% | UACC-62 melanoma 14.8% | SK-MEL-28 melanoma 18% | EKVX NSCLC 38.6% | UO-31 renal 27.3% | TK-10 renal 89.8% | CAKI-1 renal 37.5% | A498 renal 48.8%

CNC(=O)c1cc(Oc2ccc3nc(NC(=O)Nc4cccc(OC(F)(F)F)c4)sc3c2)ccn1
inactive: HCT-15 colon 51.1% | HT29 colon 25% | SK-MEL-5 melanoma 53.7% | SK-MEL-28 melanoma 31.9% | EKVX NSCLC 42.8% | SN12C renal 23.4% | UO-31 renal 14.5% | CCRF-CEM leukemia 52.9%
active: SNB-75 CNS 6.6% | SNB-19 CNS -46.6% | U251 CNS 2.42% | PC-3 prostate 4.97% | UACC-62 melanoma -4.81% | SK-MEL-2 melanoma -20.5% | TK-10 renal -33.7% | ACHN renal -2.02% | CAKI-1 renal -8.87% | A498 renal 8.49%

O=C1Nc2cc(Cl)ccc2/C1=C/c1cccc(OCc2ccccn2)c1
active: HCT-15 colon 7.16% | HT29 colon 0.146% | U251 CNS -17.4% | SK-MEL-5 melanoma 6.08% | UACC-62 melanoma 5.17% | SN12C renal -15% | CCRF-CEM leukemia 2.33% | MOLT-4 leukemia 4.01%
inactive: SNB-75 CNS 51.3% | SNB-19 CNS 20.5% | PC-3 prostate 20.1% | SK-MEL-28 melanoma 39.5% | SK-MEL-2 melanoma 41% | EKVX NSCLC 15% | UO-31 renal 29.7% | TK-10 renal 35.5% | ACHN renal 16.9% | CAKI-1 renal 16.8% | A498 renal 123%

CC(=O)Nc1cccc(Nc2nccc(N[C@@H](C)c3ccccc3)n2)c1
active: HCT-15 colon 7.75% | HT29 colon 2.53% | SNB-75 CNS 7.86% | SK-MEL-5 melanoma -31%
inactive: SNB-19 CNS 25.6% | U251 CNS 24.4% | PC-3 prostate 30.5% | UACC-62 melanoma 20.6% | SK-MEL-28 melanoma 49.4% | SK-MEL-2 melanoma 41.5% | EKVX NSCLC 16.6% | SN12C renal 15.4% | UO-31 renal 25.9% | TK-10 renal 29.1% | ACHN renal 12.7% | CAKI-1 renal 29% | A498 renal 68% | CCRF-CEM leukemia 24.9% | MOLT-4 leukemia 20.5%

Cc1ccc(NC(=O)CN2CCN(c3ncnc4c3cnn4-c3ccccc3)CC2)cc1
active: ACHN renal -32.7%
inactive: HCT-15 colon 50.3% | HT29 colon 93.8% | SNB-75 CNS 103% | SNB-19 CNS 85.9% | U251 CNS 86.5% | PC-3 prostate 65.5% | SK-MEL-5 melanoma 77.6% | UACC-62 melanoma 69.3% | LOX IMVI melanoma 23.3% | SK-MEL-2 melanoma 87.8% | EKVX NSCLC 81% | SN12C renal 74.6% | UO-31 renal 63% | TK-10 renal 152% | CAKI-1 renal 77.8% | A498 renal 104% | CCRF-CEM leukemia 78.4% | MOLT-4 leukemia 68.1%

C=CC(=O)Nc1ccc(C)c(Oc2ccc(Cl)cc2)c1
active: SNB-75 CNS -8.04%
inactive: HCT-15 colon 49.7% | HT29 colon 60.2% | SNB-19 CNS 38% | U251 CNS 36.5% | PC-3 prostate 56% | SK-MEL-5 melanoma 53% | UACC-62 melanoma 41.6% | LOX IMVI melanoma 27.8% | SK-MEL-28 melanoma 72% | SK-MEL-2 melanoma 41.8% | EKVX NSCLC 62.6% | SN12C renal 45.3% | UO-31 renal 24.4% | TK-10 renal 74% | ACHN renal 65.4% | CAKI-1 renal 61.7% | A498 renal 58.5% | MOLT-4 leukemia 45.3%

COc1cc2oc(-c3cccc(NC(=O)[C@H](Cc4ccccc4)NC(=O)OC(C)(C)C)c3)cc(=O)c2c(OC)c1OC
inactive: HCT-15 colon 17.4% | HT29 colon 22.8% | SNB-75 CNS 97.6% | SNB-19 CNS 40% | U251 CNS 36.6% | PC-3 prostate 39.7% | SK-MEL-5 melanoma 17.9% | UACC-62 melanoma 54.6% | SK-MEL-28 melanoma 49.9% | SK-MEL-2 melanoma 20.9% | EKVX NSCLC 55.9% | SN12C renal 32% | UO-31 renal 18.2% | TK-10 renal 45.2% | ACHN renal 18.1% | CAKI-1 renal 31.7% | A498 renal 77.9% | CCRF-CEM leukemia 32%

CC(C)C(C(=O)O)n1c(O)c(/C=C2/C=c3cc4c(cc3=NC2=O)OCO4)sc1=S (stereo not given)
inactive: HCT-15 colon 101% | HT29 colon 119% | SNB-75 CNS 101% | SNB-19 CNS 94.4% | U251 CNS 106% | PC-3 prostate 106% | SK-MEL-5 melanoma 103% | UACC-62 melanoma 89.2% | SK-MEL-28 melanoma 110% | SK-MEL-2 melanoma 104% | EKVX NSCLC 99.3% | SN12C renal 96.6% | UO-31 renal 78.2% | TK-10 renal 89.8% | ACHN renal 111% | CAKI-1 renal 93% | A498 renal 102% | CCRF-CEM leukemia 106% | MOLT-4 leukemia 104%

O=C(COc1ccc2c(c1)CCCC(=O)N2)NCc1ccccc1
inactive: HCT-15 colon 42% | HT29 colon 103% | SNB-75 CNS 92.9% | SNB-19 CNS 89% | U251 CNS 90.6% | PC-3 prostate 94.9% | SK-MEL-5 melanoma 82% | UACC-62 melanoma 86.5% | LOX IMVI melanoma 78.1% | SK-MEL-2 melanoma 87.1% | EKVX NSCLC 95.2% | SN12C renal 108% | UO-31 renal 84.7% | TK-10 renal 110% | ACHN renal 103% | CAKI-1 renal 92.7% | A498 renal 94.6% | CCRF-CEM leukemia 78% | MOLT-4 leukemia 80.6%
